Compound activity: PubChem BioAssay, National Center for Advancing Translational Sciences (NCATS)
12-LOX inh: Primary qHTS assay for inhibitors of human arachidonate 12S-lipoxygenase (ALOX12): Round 2. purified 12hLO, xylenol orange hydroperoxide absorbance. Potency, µM (titrated, usually from 108 µM), inactives show at the highest dose activity change, negative = inhibition, actives largely listed as inhibitors. 580,000 compounds, 1.1% hits. AID 1671190, 2021; note: potency is the fitted concentration of half-maximal effect
Target sequence (P18054 whole entry, looked up): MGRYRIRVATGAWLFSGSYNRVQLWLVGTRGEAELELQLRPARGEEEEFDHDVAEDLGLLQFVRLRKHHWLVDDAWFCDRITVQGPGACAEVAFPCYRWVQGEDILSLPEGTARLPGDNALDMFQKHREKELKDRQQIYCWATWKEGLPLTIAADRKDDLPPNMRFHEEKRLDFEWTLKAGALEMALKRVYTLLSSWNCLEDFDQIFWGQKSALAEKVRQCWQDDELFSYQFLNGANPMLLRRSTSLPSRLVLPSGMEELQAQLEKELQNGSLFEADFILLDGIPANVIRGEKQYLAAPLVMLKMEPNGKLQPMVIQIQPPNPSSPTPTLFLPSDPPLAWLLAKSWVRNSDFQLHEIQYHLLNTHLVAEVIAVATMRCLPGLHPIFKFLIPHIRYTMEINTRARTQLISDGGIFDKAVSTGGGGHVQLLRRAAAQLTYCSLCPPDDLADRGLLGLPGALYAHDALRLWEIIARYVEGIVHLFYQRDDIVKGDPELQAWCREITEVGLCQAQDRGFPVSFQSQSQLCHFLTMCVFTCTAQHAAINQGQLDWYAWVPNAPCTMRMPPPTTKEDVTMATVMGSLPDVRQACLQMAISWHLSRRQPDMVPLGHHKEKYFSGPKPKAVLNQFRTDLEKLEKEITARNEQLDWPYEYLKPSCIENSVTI
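Hydroperoxide product was detected by ferrous iron/xylenol orange as the 573 to 405 nm absorbance ratio. Arachidonic acid at 40 uM (final) was turned over for 30 min at room temperature by 150 nM human 12hLO, pH 7.0 Hepes buffer, after 15 min compound preincubation.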
IL-1B inflam inh: qHTS for Inhibitors of Inflammasome Signaling: IL-1-beta AlphaLISA Primary Screen | AID 743279, 2014 | THP-1 LPS/ATP IL-1B secretion, AlphaLISA, 16 h; hits give low values | 360,000 compounds, 4.7% hits | activity change, % at 57.5 µM; in the data active = activity change below about -50%; inconclusive = mostly about -30% to -49%
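THP-1 cells pretreated 1 hr with compounds (up to 57.5 uM final), then stimulated with LPS (250 ng/mL final) plus ATP (1.25 mM final); secreted IL-1B measured by AlphaLISA after 16 hr, decreased signal indicating inhibition.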
DT40 TDP1 CPT: qHTS for Inhibitors of human tyrosyl-DNA phosphodiesterase 1 (TDP1): qHTS in cells in presence of CPT | 420,000 compounds, 12% hits | AID 686979, 2013 | Potency, µM (titrated, usually from 46.2 µM), for the others: top-dose activity change, negative = growth inhibition, usual class: inhibitors | chicken DT40 Tdp1-/-;hTDP1 cells + 20 nM CPT, ATP luminescence, 48 h; note: potency is the fitted concentration of half-maximal effect; nearly all actives have a fitted effect of over 55% in size
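Chicken DT40 Tdp1-/- cells stably complemented with human TDP1 were seeded at 400 cells/well in medium containing 20 nM camptothecin, exposed to pin-transferred compounds, and grown at 37 °C for at least 48 hr. Viability was read as ATP luminescence.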
HT1080 IDH1KD tx: qHTS for induction of synthetic lethality in tumor cells producing 2HG: qHTS for the HT-1080-IDH1KD cell line; HT-1080 IDH1 knockdown viability, ATP luminescence, 48 h; Potency, µM (doses to about 46.1 µM), for the others: at the top dose activity, negative = toxicity, most hits filed as cytotoxic; 360,000 compounds, 2% hits;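 note: potency is the fitted concentration of half-maximal effect; 0% = DMSO wells and -100% = cell-free medium wells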
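Cytotoxicity counter-line: IDH1KD HT-1080, 48 h, CellTiter-Glo. Curves classed by r2, magnitude and activity.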
HT1080-NT tox: qHTS for induction of synthetic lethality in tumor cells producing 2HG: qHTS for the HT-1080-NT fibrosarcoma cell line | 360,000 compounds, 1.6% hits | AID 686970, 2013 | HT-1080-NT fibrosarcoma viability, CellTiter-Glo ATP luminescence, 48 h | Potency, µM (top dose mostly 46.1 µM), for the others: top-dose activity, negative = less viability, hits mostly cytotoxic;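 note: NT is the 2HG producing partner of a matched IDH1 knockdown line; potency is the fitted concentration of half-maximal effect; 0% = DMSO-treated cells and -100% = media-only wells without cells; nearly all actives have a fitted effect of over 55% in size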
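Fibrosarcoma NT cells, 750 per well in 5% FBS RPMI, were exposed to compound for 48 hours. Viability: CellTiter-Glo luminescence.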
DT40 TDP1 no CPT: qHTS for Inhibitors of human tyrosyl-DNA phosphodiesterase 1 (TDP1): qHTS in cells in absence of CPT; DT40 Tdp1-/- hTDP1 cells, no CPT, ATP luminescence, 48 h; Potency, µM (top dose mostly 46.2 µM), for inactives: top-dose activity change, negative = growth inhibition, hits mostly inhibitors; 420,000 compounds, 15% hits; AID 686978, 2013; note: potency is the fitted concentration of half-maximal effect; nearly all actives have a fitted effect of over 55% in size
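Readout: luminescence from CellTiter-Glo after 30 min in the dark at RT. Cells: DT40 Tdp1-/- with stable hTDP1, 400/well. Exposure: compounds alone, ≥48 hr, 37 °C.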
* = called active by the depositor; ? = inconclusive; . = no result shown; [ ] = remark or other dose. The sample as a whole holds a higher share of hits than the screen did. Unless noted, calls come from the whole dose curve; as a rule, active = well fitted curve in the direction sought with a large enough effect; inconclusive = small, poorly fitted or top-dose-only effect, or another doubt; inactive = no such curve, though single readings can be large; an effect the other way counts as inactive or inconclusive. Unless noted, % is set by controls: 0 for no effect and ±100 for the full control effect.

SMILES	12-LOX inh	IL-1B inflam inh	DT40 TDP1 CPT	HT1080 IDH1KD tx	HT1080-NT tox	DT40 TDP1 no CPT
Cc1ccc(CSc2ncnc3onc(C)c23)cc1	0%	11	14%	-1%	16%	-16%
NCCNC(=O)c1c(NC(=O)c2ccccc2)sc2c1CCCC2	-7%	-92*	?	?	-23%	?
CCCCc1c(-c2cccc(Br)c2)ncn1CCc1ccccc1OC	?	-72*	5.8µM*	?	15µM*	5.8µM*
COc1ccccc1/C=C(/NC(=O)c1ccccc1)C(=O)NCCN1CCOCC1	-4%	-6	15%	2%	13%	-18%
C=CCn1c(NCCCOC)nc2c1c(=O)[nH]c(=O)n2C	28%	.	.	.	.	.
Oc1ccc2ccccc2c1CN(Cc1ccccc1)Cc1ccccc1	3.2µM*	.	.	.	.	.
CCC(N)(CC)c1cn(CC2CCCN(C(=O)Nc3ccsc3)C2)nn1 (configuration not stated)	-4%	.	.	.	.	.
COc1ccc(-n2c(=S)[nH]c3cc(C(=O)NCc4ccco4)ccc3c2=O)cc1OC	3%	12	-20%	17%	14%	-25%
COc1ccccc1CCNC(=O)CCSc1nc(-c2ccco2)cc(C(F)(F)F)n1	?	-13	23µM*	-26%	-6%	?
O=C(Cn1nc2n(c1=O)CCCC2)NCc1ccc2c(c1)OCO2	35%	.	.	.	.	.
OCC[C@@H]1C[C@@H](O)[C@H](O)[C@@]2(CCCCO2)O1	-17%	7	-2%	8%	3%	-21%
Cc1ccncc1C(=O)N1CCCN(S(=O)(=O)c2ccccc2)CCC(=O)NCC1	54%	.	.	.	.	.
CCC(C(=O)NC(C)(C)C)n1c(C(c2ccccc2)c2ccccc2)nc2ccccc21 (configuration not stated)	9%	-3	18µM*	-14%	-21%	?
CCn1c(/C=C/c2ccccc2Cl)nc2ccccc2c1=O	?	?	?	0%	-5%	16µM*
CCCC1CCc2c(sc(N)c2C(N)=O)C1 (configuration not stated)	?	-9	16µM*	20%	11%	21µM*
CCCNC(=O)c1cc(C2CCCCN2C(=O)c2cc(OC)c(C)c(OC)c2)on1 (configuration not stated)	13%	23	21µM*	-2%	14%	?
Cc1ccc(NC(=O)CCC(=O)N/N=C/c2ccc(O)cc2O)cc1	?	175	15µM*	?	?	16µM*
O=C(NCc1ccco1)C(c1ccncc1)N(C(=O)Cc1cccs1)c1ccccc1 (configuration not stated)	-6%	-15	-17%	9%	10%	-17%
CCOC(=O)c1[nH]c2c(c1Cc1ccccc1)C(=O)CC(c1ccc(OC)cc1)C2 (configuration not stated)	-11%	.	21µM*	.	.	21µM*
COc1ccc(OC)c(NC(=O)c2c(NCc3ccc(C)o3)sc3c2CCCCC3)c1	?	.	6.5µM*	.	.	7.3µM*
COCCC(=O)N[C@H]1CC[C@]2(C)CCC([C@H](C)C(=O)NCc3cccs3)[C@H](O)[C@H]2[C@@H]1C (some centres not stated)	41%	.	.	.	.	.
Cn1cnnc1Sc1ccc(C(=O)OCC(=O)NCC(F)(F)F)cc1[N+](=O)[O-]	7%	-15	-1%	10%	-10%	4%
CCCCNc1sc(S(=O)(=O)CC)nc1S(=O)(=O)c1ccc(C)cc1	-2%	.	?	.	.	23µM*
O=C(C1CCC1)N1CCCC(Cc2nncn2CC2CC2)C1 (configuration not stated)	38%	.	.	.	.	.
CCOc1ccc(S(=O)(=O)n2c(C)nc3ccccc32)cc1	?	42	?	-28%	?	21µM*
SMILES	12-LOX inh	IL-1B inflam inh	DT40 TDP1 CPT	HT1080 IDH1KD tx	HT1080-NT tox	DT40 TDP1 no CPT
COc1ccc(CCC(=O)N2CCCN(S(=O)(=O)c3ccccc3)CCC(=O)NCC2)cc1	-5%	.	.	.	.	.
CC1=C(C(=O)Nc2ccccc2)C(c2cccs2)n2nc(SCc3ccccc3F)nc2N1 (configuration not stated)	-19%	.	-26%	.	.	-27%
O=C(Oc1ccc(NC2=C(Cl)C(=O)c3ccccc3C2=O)cc1)c1ccc([N+](=O)[O-])cc1	.	3	8.2µM*	-8%	-14%	7.3µM*
CCOc1cccc(C(=O)N2CCCCC2c2cccnc2)c1 (configuration not stated)	?	20	-10%	7%	8%	-12%
CNC(=O)CN(c1ccc(C23CC4CC(CC(C4)C2)C3)cc1)S(C)(=O)=O	-4%	-6	?	-9%	-10%	26µM*
CCN(CC)C(=O)c1cc2c(s1)CCC(C(=O)NCc1cccnc1)C2 (configuration not stated)	26%	.	.	.	.	.
COc1ccc(S(=O)(=O)N2CCN(C(=O)c3ccc([N+](=O)[O-])o3)CC2)cc1	-35%	-82*	10µM*	?	?	21µM*
CC(C)NS(=O)(=O)c1ccc(OCC(=O)N2CCN(c3ccccc3F)CC2)cc1	0%	.	?	.	.	15µM*
Cc1cccc(CN(C)C)c1CC(O)(c1ccccc1)c1ccccc1	8%	-4	?	-3%	-2%	?
CCON1C(=O)C(C)(C)N(OCC)C(=O)C1(C)C	?	22	?	8%	18%	12µM*
COc1ccc(Br)c(Cn2c(C)c(C(=O)NCc3ccccc3C(F)(F)F)sc2=O)c1	-8%	-13	?	10%	2%	?
COc1cccc(CNC(=O)CCC2CCCN(C/C=C/c3ccccc3OC)C2)c1 (configuration not stated)	-19%	?	?	-22%	-14%	23µM*
Cc1ccc2oc(=O)cc(CN3CCC4(CC3)OCCO4)c2c1	34%	.	.	.	.	.
